Laboratory results from PubChem BioAssay.
Where “and” joins values, the source holds several entries; their conditions need not be identical. Identical values can stand only once. Calls of active or inactive are those of the source. No rule for the calls is given here.

Each compound was assayed on Aerobactin synthetase IucA (Klebsiella pneumoniae hvKP1) (assay: IucA enzyme inhibition, primary screen, biochemical, Spectrum library (AID 1346200;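 also: 100% = wells without compound and 0% = wells lacking enzyme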)). Settings: malachite green pyrophosphate, A620, at 8 µM, hits give low values.
For COc1c(O)cc2oc3cc(O)c(CC=C(C)C)c(O)c3c(=O)c2c1CC=C(C)C, the activity remaining was 93% (inactive).
For Cc1cc(/C=C/c2ccc3cc(N(C)C)ccc3[n+]2C)c(C)n1-c1ccccc1, the activity remaining was 72.1% (inactive).
With NCC1CCCCC1CC(=O)O (configuration not stated) the activity remaining was 98.9% (inactive).
In the case of COc1cc([C@@H]2c3cc4c(cc3C(O[C@@H]3O[C@@H]5CO[C@@H](c6cccs6)OC5[C@H](O)[C@H]3O)C3COC(=O)[C@@H]32)OCO4)cc(OC)c1O (some centres not stated), the activity remaining is reported as 92.9% (inactive).
With C[N+]1(C)CCCC(OC(=O)C(O)(c2ccccc2)c2ccccc2)C1 (configuration not stated) the activity remaining was 111% (inactive).
In the case of O=C(O)c1cc(O)c2c(c1)C(=O)c1cc(O)cc(O)c1C2=O, the activity remaining is reported as 99.8% (inactive).
In the case of CC(C(=O)O)c1ccc(N2Cc3ccccc3C2=O)cc1 (configuration not stated), the activity remaining is reported as 103% (inactive).
With CC(=O)OCC[C@H](C)CCC=C(C)C the activity remaining was 104% (inactive).
For CC(=O)NC1SCCC1=O (configuration not stated), the activity remaining was 112% (inactive).
With CCCC(=O)Nc1ncnc2c1ncn2C1O[C@@H]2COP(=O)(O)O[C@H]2[C@H]1OC(=O)CCC (some centres not stated) the activity remaining was 107% (inactive).
With COc1cc(OC)c(C(C)=O)c(O)c1C the activity remaining was 101% (inactive).
With OC(CCN1CCCC1)(c1ccccc1)C1CCCCC1 (configuration not stated) the activity remaining was 99.4% (inactive).
In the case of COc1cc2c(cc1O)[C@@H](Cc1ccc(O)cc1)[N+](C)(C)CC2, the activity remaining is reported as 75.4% (inactive).
CCC1OC(=O)[C@H](C)C(=O)[C@H](C)[C@@H](OC2O[C@H](C)C[C@H](N(C)C)[C@H]2O)[C@](C)(OC)C[C@@H](C)C(=O)[C@H](C)[C@H]2N(CCCCn3cnc(-c4cccnc4)c3)C(=O)OC12C (some centres not stated) was tested, and the activity remaining was 121% (inactive).
In the case of COc1cc(OC)c2c(=O)c(O)c(-c3ccc(OC)c(OC)c3)oc2c1, the activity remaining is reported as 107% (inactive).
Cc1cc(O)c(C)c(O)c1C(=O)O was tested, and the activity remaining was 121% (inactive).
For CC(C)CCCC(C)[C@H]1CCC2C3CC=C4CC(=O)CC[C@]4(C)C3CC[C@@]21C (some centres not stated), the activity remaining was 113% (inactive).
With C=C(C)[C@H]1COc2cc3oc(=O)ccc3cc2O1 the activity remaining was 118% (inactive).
C=C1C2CC[C@@]3(C)[C@H](c4ccoc4)OC(=O)C[C@]13O[C@H]1C[C@H](OC(C)=O)C(C)(C)[C@H](CC(=O)OC)[C@@]21C was tested, and the activity remaining was 98.7% (inactive).
For COC(=O)C(C)c1ccc(C(=O)c2cccs2)cc1 (configuration not stated), the activity remaining was 103% (inactive).
With COc1c(CC(=O)c2cc3c(cc2O)OC(C)(C)C(O)C3)ccc2c1C=CC(C)(C)O2 (configuration not stated) the activity remaining was 96.2% (inactive).
For O=C(O)c1nc2cc(Cl)c(Cl)cc2[nH]c1=O, the activity remaining was 92.7% (inactive).
In the case of O=C(O[C@@H]1Cc2c(O)cc(O)cc2O[C@@H]1c1ccc(O)c(O)c1)c1cc(O)c(O)c(O)c1, the activity remaining is reported as 107% (inactive).
CC(=O)OCC(=O)[C@H]1CCC2C3CC=C4C[C@@H](O)CC[C@]4(C)C3CC[C@@]21C (some centres not stated) was tested, and the activity remaining was 92.3% (inactive).
For Cc1ccc(C)c(OCCCC(C)(C)C(=O)O)c1, the activity remaining was 116% (inactive).
With C[C@H](CCC(=O)O)[C@H]1CCC2C3C(=O)CC4CC(=O)CC[C@]4(C)C3CC(=O)[C@@]21C (some centres not stated) the activity remaining was 122% (inactive).
Cc1cccc(CN2CCN(C(c3ccccc3)c3ccc(Cl)cc3)CC2)c1 (configuration not stated) was tested, and the activity remaining was 95.5% (inactive).
COC(=O)[C@]1(C)CC[C@]2(C)CC[C@]3(C)C4=CCc5c(cc(O)c(O)c5C)[C@]4(C)CC[C@@]3(C)C2C1 (some centres not stated) was tested, and the activity remaining was 106% (inactive).
NC(=O)N1c2ccccc2CC(=O)c2ccccc21 was tested, and the activity remaining was 123% (inactive).
With CN1CCC(OC(c2ccccc2)c2ccccc2)CC1 the activity remaining was 108% (inactive).
In the case of CN1CCN(CCC=C2c3ccccc3Sc3ccc(S(=O)(=O)N(C)C)cc32)CC1, the activity remaining is reported as 116% (inactive).
For COc1ccc(/C=C/C(=O)O)cc1OC, the activity remaining was 110% (inactive) and 92.7% (inactive).
C[n+]1cccc(C(=O)[O-])c1 was tested, and the activity remaining was 92.7% (inactive).
For COc1cc(S(C)=O)ccc1-c1nc2ncccc2[nH]1 (configuration not stated), the activity remaining was 108% (inactive).
COC(=O)[C@@H]1C(O)CC[C@H]2CN3CCc4c([nH]c5ccccc45)[C@@H]3C[C@@H]21 (some centres not stated) was tested, and the activity remaining was 96.8% (inactive).
CCC(=O)O[C@H]1[C@H](O[C@@H]2[C@@H](C)[C@H](O[C@H]3C[C@@](C)(OC)[C@@H](O)[C@H](C)O3)[C@@H](C)C(=O)O[C@H](CC)[C@@](C)(O)[C@H](O)[C@@H](C)C(=O)[C@H](C)C[C@@]2(C)O)O[C@H](C)C[C@@H]1N(C)C was tested, and the activity remaining was 121% (inactive).
In the case of CNS(=O)(=O)Cc1ccc2[nH]cc(CCN(C)C)c2c1, the activity remaining is reported as 115% (inactive).
